This passage reports outcome results from PubChem BioAssay AID492998 (Southern Research Specialized Biocontainment Screening …, 2010).

About 550 (24%) of roughly 2,300 compounds were called active. The rule behind the calls is not given here. These entries were drawn from the full list. Entries with a potency or affinity are not part of this list.

This assay is described as follows: Vero E6 cell cytotoxicity, dose response, cytotoxicity control for non-replicating M. tuberculosis project, secondary assay (AID 492998). As to conditions: series mostly up to 20 µM.
As to `c1ccc(OCc2nnc3sc(-c4cccs4)nn23)cc1`, the call was inactive.

Take `CCOC(=O)c1cc([N+](=O)[O-])c([N+](=O)[O-])cc1NC(C)=O`: the call was inactive.

As to `O=C(c1ccc([N+](=O)[O-])o1)N1CCN(c2nc3ccc(F)cc3s2)CC1`, the result was inactive.

As to `COc1cc2c(cc1OC)CN(C(=O)c1ccc([N+](=O)[O-])o1)CC2`, the result was inactive.

`CC1(CCc2ccc3c(c2)OCO3)NC(=O)c2ccccc2N1` (stereo not drawn): the call was inactive.

On to `COc1ccccc1-c1cc(SC)c(C#N)c(=O)o1`, for which the result was inactive.

With `COc1ccccc1-c1nnc(-c2ccc(C)cc2)o1`, the compound was classed as inactive.

With `CCc1ccc(NC(=O)CCc2ccc(C)o2)cc1`, the outcome was inactive.

With `O=S(=O)(NCc1cccnc1)c1ccc(Cl)c(Cl)c1Cl`, the outcome was inactive.

Consider `Cc1ccccc1OCCNc1cc(N2CC(C)NC(C)C2)ccc1[N+](=O)[O-]` (stereo not drawn), for which the outcome was inactive.

Consider `CC1CCCN(CCCOc2ccc([N+](=O)[O-])cc2)C1` (stereo not drawn), for which the compound was classed as inactive.

Turning to `S=c1[nH]c2ccccc2o1`, the outcome was inactive.

Take `CCOc1ccc(OC(=O)c2ccc3c(=O)n4c(nc3c2)CCC4)cc1`: the result was inactive.

As to `O=Cc1c(NCc2ccco2)nc2ccccn2c1=O`, the compound was classed as inactive.

As to `CC(C)Oc1ccc(CNC(=O)Oc2ccccc2)cc1`, the compound was called inactive.

Turning to `CCCOc1ccc(N2CC(C(=O)Nc3ccccc3F)CC2=O)cc1` (stereo not drawn), the call was inactive.

For `CCOC(=O)Cn1c2ccc(F)cc2c2nc(C)sc21`, the compound was classed as inactive.

Turning to `Cc1cccc(NC(=O)c2cc3ccccc3o2)c1`, the compound was called inactive.

For the compound `CC(C)(C)NC(=O)C(=O)NNC(=O)c1ccc(C(C)(C)C)cc1`, the result was inactive.

Consider `CCOC(=O)c1nc2sc3c(c2c(=O)[nH]1)CCC(C)C3` (stereo not drawn), for which the outcome was inactive.

Turning to `O=C(CCN1C(=O)S/C(=C\c2ccc(F)cc2)C1=O)Nc1ccc(C(=O)O)c(O)c1`, the compound was classed as inactive.

Consider `COc1ccc(OCC(=O)Nc2ccc(N3CCN(C(=O)c4ccco4)CC3)cc2)cc1`, for which the compound was called inactive.

For `CC(=O)c1cccc(NC(=O)C2COc3ccccc3O2)c1` (stereo not drawn), the compound was classed as inactive.

On to `Cc1ccc(CNCc2cc(Cl)ccc2O)cc1`, for which the compound was classed as inactive.

For the compound `O=C(CCCOc1ccccc1)OCn1nnc2ccccc2c1=O`, the compound was called inactive.

As for `O=C(NCc1ccccc1)c1cc2ccccc2oc1=O`, the outcome was inactive.

On to `CCC/C(=N\NC(=O)c1ccco1)c1ccc(Cl)s1`, for which the outcome was inactive.

For `O=C(Nc1nccs1)c1ccc(Br)cc1`, the compound was called inactive.

As to `C/C(=C\C(=O)c1ccc(Br)cc1)NNC(=O)c1ccccc1`, the outcome was inactive.

With `COc1cc(C=O)ccc1OCCCCOc1ccccc1[N+](=O)[O-]`, the compound was classed as inactive.

As to `CCOC(=O)c1cc(-c2c(Cl)cccc2Cl)no1`, the compound was called inactive.

Consider `COc1ccc(CN=C2NN=C(c3ccc(Cl)cc3)CS2)cc1`, for which the call was inactive.

As to `O=C(O)CCCCCN1C(=O)CSC1=S`, the compound was called inactive.

Take `c1ccc(Cn2c(SCCN3CCOCC3)nnc2-c2cccnc2)cc1`: the result was inactive.

With `O=C(O)c1ccc(CN2C(=O)CSC2=S)cc1`, the compound was called inactive.

`O=C1NC(Cc2c[nH]c3ccccc23)C(=O)N1CCOc1ccccc1` (stereo not drawn): the outcome was inactive.

As to `CCOc1ccc(/C=N/OCC(=O)Nc2ccc3c(c2)OCO3)cc1`, the call was inactive.

Turning to `COc1cccc(OCC(=O)NNC(=O)c2cccs2)c1`, the compound was called inactive.

Consider `CCC(=O)N/N=C/c1ccc(-c2ccc(Cl)cc2)o1`, for which the result was inactive.

As to `Cc1ccc(CO/N=C/c2c(O)cc(C)oc2=O)cc1`, the call was inactive.

On to `Cc1ccc(NC(=O)C2COc3ccccc3O2)nc1` (stereo not drawn), for which the outcome was inactive.

As for `O=C1NC(=S)S/C1=C\c1ccc(SCc2ccco2)o1`, the outcome was inactive.

As to `O=C(C/C=N\OCc1ccc([N+](=O)[O-])cc1)Nc1ccccc1`, the outcome was inactive.

Take `C/C(=N\Nc1nc2ccccc2[nH]1)c1ccc(N2CCOCC2)cc1`: the compound was classed as inactive.

Take `CCCc1cc(=O)n2[nH]c(C)c(-c3ccccc3)c2n1`: the compound was called inactive.

As to `CC(C)[C@H](NC(=O)c1ccc(Br)cc1)C(=O)NC1CCCCC1`, the outcome was inactive.

As to `O=C(c1cc([N+](=O)[O-])cc([N+](=O)[O-])c1)N(Cc1nnc(-c2ccccc2Cl)o1)C1CC1`, the call was inactive.

As for `CC(=O)N1CCN(C(=O)CC2OC(=O)c3ccccc32)CC1` (stereo not drawn), the outcome was inactive.

Regarding `Cc1c(Cl)cccc1-c1ccc(CNCc2ccccn2)o1`, the call was inactive.

In the case of `Cc1ccsc1C(=O)OCC(=O)NCCC1=CCCCC1`, the compound was called inactive.

`COCCn1c(C)cc(C(=O)COC(=O)c2ccc(Br)o2)c1C`: the call was inactive.

Turning to `COc1cc(/C=C2/C(=O)NN(c3cccc(F)c3)C2=O)ccc1OC(=O)c1ccco1`, the compound was classed as inactive.

Turning to `CC(C)(C)OC(=O)N/N=C\c1ccc([N+](=O)[O-])s1`, the compound was called inactive.

In the case of `O=C(Nc1ccc(Cl)c(Cl)c1)O/N=C/c1ccncc1`, the call was inactive.

`CCCCN(C/C=C/c1ccccc1OC)Cc1ccccc1`: the call was inactive.

With `CCCOC(=O)c1ccc(NC(=O)c2ccc(Br)o2)cc1`, the compound was classed as inactive.

As to `COc1ccc(-c2nc(C=O)cs2)cc1`, the compound was called inactive.

Regarding `Cc1cccc(NC(=O)COc2ccc(Br)cc2)n1`, the result was inactive.

For `COc1cccc(NC(=O)c2cc3ccccc3oc2=O)c1`, the result was inactive.

For the compound `Cc1ccc(C(=O)c2cncc(Br)c2)cc1`, the outcome was inactive.

Take `CC(=O)Oc1ccc(/C=C2\N=C(C3CCCCC3)OC2=O)cc1`: the compound was classed as inactive.

Consider `CCCCOc1ccc(-c2nnn(C(C)C(=O)OCC)n2)cc1` (stereo not drawn), for which the call was inactive.

Consider `Clc1ccc(N=c2ssnc2Cl)nc1`, for which the compound was called inactive.

Regarding `COc1ccccc1N1CCN(C(=O)c2ccc([N+](=O)[O-])s2)CC1`, the outcome was inactive.

Turning to `O=C(c1ccc([N+](=O)[O-])s1)N1CCN(c2cccc(Cl)c2)CC1`, the compound was classed as inactive.

Consider `Cc1ccccc1N1CCN(Cc2ccc([N+](=O)[O-])o2)CC1`, for which the result was inactive.

In the case of `O=[N+]([O-])c1ccc(CN2CCN(c3ccccc3Cl)CC2)o1`, the outcome was inactive.

For the compound `CCOC(=O)COc1ccc2c(=O)c(-c3ccccc3OC)coc2c1`, the compound was called inactive.

For the compound `COc1ccc(OCCOC(=O)CCS(=O)(=O)c2ccc(C)cc2)cc1`, the result was inactive.

Consider `C=CCN(CC=C)CC(=O)Nc1ccc(S(N)(=O)=O)cc1`, for which the outcome was inactive.

For the compound `O=C1N/C(=N\c2ccccn2)SC1Cc1ccc(Cl)cc1` (stereo not drawn), the compound was called inactive.

As to `COc1ccc(OCCSc2nnc(Cc3cccc4ccccc34)n2N)cc1`, the compound was classed as inactive.

Regarding `CC1=CC2=NC(=O)/C(=C\c3ccc(OC(=O)c4ccco4)cc3)C(=N)N2O1`, the compound was classed as inactive.

In the case of `Cn1[nH]c(-c2ccccc2)c(/C=N/O)c1=O`, the compound was called inactive.

For `CS/C(Nc1cc(Cl)ccc1Cl)=C(/C#N)C(=O)c1ccco1`, the outcome was inactive.

Take `COc1ccc(N2C(=O)C(F)(F)C2c2cccc(F)c2)cc1` (stereo not drawn): the compound was called inactive.

With `O=C(NN=C(Cc1ccccc1)Cc1ccccc1)c1ccncc1`, the outcome was inactive.

`O=C(N/N=C/C=C/c1ccccc1)c1ccncc1`: the outcome was inactive.
